The text below walks through data of PubChem BioAssay (NCI).

Holding throughout (experiment): NCI-60 one-dose screen, 48 h (100 = growth as untreated, 0 = no growth, -100 = all killed)
Experiment [1] deals with HCT-15 colon. Particulars: 10 µM unless noted.
The subject of experiment [2] is HT29 colon. The note with it: 10 µM unless noted.
In experiment [3] the test system is SNB-75 CNS. The note with it: 10 µM unless noted.
Experiment [4] has as its system SNB-19 CNS. Particulars: 10 µM unless noted.
Experiment [5] deals with U251 CNS. The note with it: 10 µM unless noted.
Experiment [6] has as its system PC-3 prostate. Particulars: 10 µM unless noted.
For experiment [7], the system named is SK-MEL-5 melanoma. Particulars: 10 µM unless noted.
Experiment [8] deals with UACC-62 melanoma. Particulars: 10 µM unless noted.
For experiment [9], the system named is LOX IMVI melanoma. The note with it: 10 µM unless noted.
Experiment [10] concerns SK-MEL-28 melanoma. The note with it: 10 µM unless noted.
In experiment [11] the test system is SK-MEL-2 melanoma. Particulars: 10 µM unless noted.
Experiment [12] relates to EKVX NSCLC. Particulars: 10 µM unless noted.
Experiment [13] concerns SN12C renal. Particulars: 10 µM unless noted.
Experiment [14] deals with UO-31 renal. The note with it: 10 µM unless noted.
Experiment [15] relates to TK-10 renal. The note with it: 10 µM unless noted.
Experiment [16] has as its system ACHN renal. Particulars: 10 µM unless noted.
In experiment [17] the test system is CAKI-1 renal. Particulars: 10 µM.
Experiment [18] concerns A498 renal. Particulars: 10 µM unless noted.
Experiment [19] deals with CCRF-CEM leukemia. Particulars: 10 µM unless noted.
Experiment [20] relates to MOLT-4 leukemia. The note with it: 10 µM unless noted.

About 83,000 compounds went through this panel and 20% of them were active in at least one assay; those are over-represented in the sample as a whole.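 Plates (96-well) were seeded with cells, treated with compound at one concentration, and incubated for 48 hours before percent growth was determined.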 A number with no mark means an inactive call. Calls of active or inactive are those of the source. The calls were made as follows: active = growth percent below 10; inactive = the rest.

Take `Nc1cc(F)ccc1NC(=O)c1ccc(NC(=O)C/C=C/c2cccnc2)cn1`: the growth is 19.8% in [1]; 11.4% in experiment [2]; 31.9% in [3]; 31.7% in experiment [4]; 17.9% in experiment [5]; 36.9% in experiment [6]. Moreover, the growth was -58.1% (active) in experiment [7]; 5.97% (active) in [8]; 16.6% in experiment [9]; -9.71% (active) in experiment [10]; 9.74% (active) in experiment [11]; 49.7% in [12]. Moreover, the growth is 20.1% in [13]; 5.53% (active) in experiment [14]; 22.3% in [15]; 31.3% in experiment [16]; 33.9% in experiment [17]; -13.2% (active) in experiment [18]. Also, the growth is 15.1% in [19] and 24.7% in [20].

Turning to `CCC(=O)Nc1ccc(-c2nc(-c3cccc(O)c3)c(-c3ccnc(Br)c3)[nH]2)cc1`, the growth in [1] was 78.6%; in experiment [2], 51.7%; in experiment [3], 8.26% (active); in [4] it was 58%; in [5] it was 47.8%; in [6], 60.5%. Besides, the growth was 77% in experiment [7]; 34.6% in [8]; 59.3% in [9]; 59.1% in experiment [10]; 65.9% in experiment [11]; 88.4% in experiment [12]. Further, the growth is 67.4% in experiment [13]; 69.7% in [14]; 87.6% in experiment [15]; 82.8% in experiment [16]; 65.1% in experiment [17]; 70.5% in experiment [18]. For the same compound, the growth in [19] is 22.4%; in [20] it was 39.9%.

With `CN(C)CCn1c2ccc(N)cc2c2nc3ccccc3nc21`, the growth is 21.1% in experiment [1]; 21.3% in experiment [2]; 54.2% in experiment [3]; 32.1% in experiment [4]; 33.4% in experiment [5]; 38.6% in experiment [6]. Moreover, the growth is 27% in [7]; 35.2% in experiment [8]; 9.95% (active) in experiment [9]; 54.5% in experiment [10]; 54.6% in [11]; 40.6% in [12]. The growth in experiment [13] is 25.6%; in experiment [14], 23%; in [15], 60.2%; in experiment [16], 13.9%; in experiment [17], 28.6%; in experiment [19], 29.5%. Further, the growth in [20] was 8.1% (active).

For the compound `N#C/C(=C\c1ccc(Cl)cc1Cl)C(N)=O`, the growth in experiment [1] is 87.7%; in [2], 106%; in [3], 90.2%; in experiment [4], 97.6%; in experiment [5] it was 95.5%; in experiment [6], 92.5%. In addition, the growth in experiment [7] was 101%; in [8], 96.8%; in [9], 97.3%; in [10], 112%; in experiment [11], 106%; in experiment [12], 105%. Also, the growth was 98.3% in [13]; 94.4% in [14]; 102% in experiment [15]; 101% in experiment [16]; 90.8% in experiment [17]; 89.7% in experiment [19]. Also, the growth in experiment [20] is 109%.

For the compound `CCOC(=O)c1c(NCC(=O)Nc2cccc(Cl)c2)sc2c1CCCC2`, the growth in [1] is 66.4%; in [2], 101%; in experiment [3], 59.5%; in experiment [4], 82.7%; in experiment [5], 63.6%; in [6] it was 73.6%. Also, the growth in [7] was 84.5%; in [8], 61.9%; in experiment [9], 35.3%; in experiment [10] it was 89.5%; in [11], 93.5%; in experiment [12], 89.9%. Besides, the growth was 73% in [13]; 76.4% in experiment [14]; 146% in experiment [15]; 88.7% in experiment [16]; 68.4% in experiment [17]; 58% in experiment [19]. Further, the growth in [20] was 47.2%.

For the compound `COc1ccc(N)cc1C(=O)Nc1cccc(-c2cc(=O)c3c(OC)c(OC)c(OC)cc3o2)c1`, the growth in experiment [1] was 44.7%; in [2], 56.5%; in experiment [3] it was 93.1%; in experiment [4], 76.6%; in experiment [5] it was 49.9%; in [6] it was 74.1%. For the same compound, the growth in experiment [7] is 41%; in experiment [8] it was 61.2%; in experiment [9], 44.3%; in experiment [10], 86.6%; in [11], 89.1%; in experiment [12], 84.8%. Moreover, the growth is 49.7% in experiment [13]; 29.4% in experiment [14]; 81.5% in experiment [15]; 52.3% in experiment [16]; 43.1% in experiment [17]; 34% in [19]. Also, the growth in experiment [20] is 48.2%.

As for `CCCCCCNC(=O)Oc1ccc(/C(=C(/C)c2ccc(OC)cc2)c2ccc(OCCN3CCCC3)cc2)cc1`, the growth in experiment [1] was 17.3%; in experiment [2] it was 13.9%; in [3], 85.5%; in experiment [4] it was 72.2%; in experiment [5] it was 58.6%; in experiment [6], 67.7%. Moreover, the growth is 53.7% in experiment [7]; 74.2% in experiment [8]; -39.1% (active) in experiment [9]; 60.3% in [10]; 93.4% in experiment [11]; 79.5% in [12]. Further, the growth in experiment [13] is 82.3%; in experiment [14], 38.7%; in [15] it was 116%; in [16], 84.3%; in experiment [17], 87%; in experiment [19], 62.4%. In addition, the growth in experiment [20] is 30.4%.
